Source: PubChem BioAssay (National Center for Advancing Translational Sciences (NCATS))
FMDV inh: blocks foot and mouth disease virus. FMDV antiviral cell-based qHTS. Potency, µM (titrated, usually from 57.9 µM), without a hit: at the top dose activity change, negative = inhibition, most hits filed as inhibitors. 410,000 tested, 1.2% active; calls by dose curve; tested in HEK293T cells; note: read-out not given here; nearly all actives have a fitted effect of over 45% in size
VACV Venus inh: inhibitors of vaccinia virus (Venus reporter); Vaccinia virus Venus reporter expression, fluorescence; Potency, µM (top dose mostly 36.5 µM), inactives show top-dose activity change, negative = inhibition, actives largely listed as inhibitors; 330,000 tested, 0.46% active; calls by dose curve; tested in A549 cells; note: nearly all actives have a fitted effect of over 30% in size
Sm TGR block: inhibitors of Schistosoma mansoni thioredoxin glutathione reductase; 360,000 tested, 3% active; Potency, µM (doses to about 114 µM), inactives show at the top dose activity change, negative = inhibition, hits mostly inhibitors; purified TGR, DTNB reduction, TNB absorbance 405 nm; AID 485364; active = well fitted inhibition curve with a large enough effect; inconclusive = small, poorly fitted or top-dose-only effect; inactive = no such curve, though single readings can be large or run the other way; note: nearly all actives have a fitted effect of over 60% in size
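First, TGR (20 nM dispensed) and NADPH were mixed with compound. Second, a 15 min room-temperature incubation followed. Third, further NADPH and then DTNB were added to start the reaction. Finally, TNB absorbance was monitored kinetically.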
VACV mCherry inh: inhibitors of vaccinia virus infection (mCherry reporter signal) | Vaccinia virus mCherry reporter infection, fluorescence | Potency, µM (highest dose often 36.5 µM), inactives show at the highest dose activity change, negative = inhibition, hits mostly inhibitors | 310,000 tested, 0.63% active | AID 720579; calls by dose curve; tested in A549 cells; note: nearly all actives have a fitted effect of over 35% in size
LASV entry inh: blocks Lassa virus binding to or entry into cells; 300,000 tested, 1.2% active; Lassa virus pseudotype entry inhibition, cell reporter; Potency, µM (doses to about 37.9 µM), for the others: at the highest dose activity change, negative = inhibition, usual class: inhibitors; calls by dose curve; tested in HEK293 cells; note: nearly all actives have a fitted effect of over 50% in size
MARV entry inh: blocks Marburg virus binding to or entry into cells; Marburg virus pseudotyped entry inhibition, cell reporter; Potency, µM (series often up to 37.8 µM), for inactives: at the highest dose activity change, negative = inhibition, usual class: inhibitors; 300,000 tested, 1.8% active; AID 540276; calls by dose curve; tested in HEK293 cells
Active calls of the source: *; i = inactive; ? = inconclusive; · = no result shown; ! = not confirmed by another sample; [ ] = another dose, or the depositor's remark. In the library only some 5.4% were active in any assay of this set; here they are far more common. % is set by controls: 0 for no effect and ±100 for the full control effect; potency is the fitted concentration of half-maximal effect.

SMILES | FMDV inh | VACV Venus inh | Sm TGR block | VACV mCherry inh | LASV entry inh | MARV entry inh
COc1ccccc1CNC(=O)CC1N=C2c3ccccc3N=C(SCC(=O)Nc3ccc(F)cc3)N2C1=O (stereo unspecified) | 22% | -4% | -2% | -7% | -9%[46.1 µM] | ·
COc1cc(/C=C2\CCc3ccccc3C2=O)cc(OC)c1OC | -27% | -25% | -16% | ? | ? | ?
O=C(CCNS(=O)(=O)c1cccs1)NCc1ccco1 | -12% | -5% | 79µM* | -6% | 16% | -10%
CC(=O)Nc1ccc(C)cc1 | -25% | -10% | 0% | -9% | · | ·
CCOC(=O)c1c(N2C(=O)C=CC2=O)sc(C)c1C | · | ? | 0.45µM* | ? | ? | ?
CN1CCN(S(=O)(=O)c2ccc(Sc3nnc(-c4cccs4)n3-c3ccccc3)nc2)CC1 | ? | ? | -3% | 10µM* | 5% | -24%
Cc1c(Cl)cccc1N1CCn2c1nc1c2c(=O)n(CC(=O)O)c(=O)n1C | -27% | -7% | 10% | -5% | ? | -4%[46.1 µM]
C(=N\Nc1ncnc2sc3c(c12)CCC3)/c1cccs1 | · | · | 9% | · | · | -7%
CCCCCCN1C(=O)CC[C@@]23C1=NC(C(=O)OC)=C(C(=O)OC)[C@@H]2N(Cc1ccccc1)c1ccccc13 | · | · | · | · | · | -28%[14.2 µM]
CN(Cc1ccc(Cl)s1)C(=O)CSc1nnc(C2CC2)n1C1CC1 | -15% | · | -3% | · | · | ·
O=C(NCC(c1ccco1)S(=O)(=O)c1cccs1)c1ccc(F)c(F)c1 (stereo unspecified) | -20% | -2% | 16µM* | -14% | -18%[46.1 µM] | ·
COc1ccccc1CCn1cnc(Cc2cccc(F)c2)c1C(C)C | 22µM* | -21% | · | -18% | · | ·
N/C(CCCN1CCCCC1)=N\O | · | · | · | · | · | 4%
C#CCNC(=O)C1=C[C@H](c2ccccc2)C[C@H](OCCCCO)O1 | 10% | -12% | 14µM* | -27% | · | ·
CCOc1ccc(OCc2ccc(C(=O)N3N=C(C(F)F)CC3(O)C(F)F)o2)cc1 (stereo unspecified) | -31% | · | 14% | · | -1% | -7%
CCCN1C(=O)COc2ccc(-c3n[nH]c(=O)c4ccccc34)cc21 | ? | -26% | 24% | -17% | -2%[46.1 µM] | 10µM*
O=S(=O)(c1cccc(F)c1)N1CCN(c2nc(-c3cccs3)nc3ccccc23)CC1 | · | -12% | · | -4% | · | ·
CCCCCCCCCCCCCCCC(=O)NCC(COP(=O)([O-])OCC[N+](C)(C)C)OCC (stereo unspecified) | · | · | · | · | -11% | 6.5µM*
CCOC(=O)C1=C(C)N=C2SC(C)C(=O)N2C1c1ccc(OC(C)=O)c(OC)c1 (stereo unspecified) | -5% | -14% | 50µM* | -17% | -1% | -13%
Cc1cc(Cl)ccc1NC(=O)CSc1nnc(-c2ccncc2)n1Cc1ccco1 | 6% | · | 45µM* | · | -13% | -10%
Fc1cccc(NC(=S)Nc2cccnc2)c1 | 31% | 6% | 18µM* | 8% | 0% | -6%[46.1 µM]
COc1ccc(C(=O)Nc2ccc(-c3ccc(C)o3)cc2)cc1S(=O)(=O)N1CCOCC1 | 10µM* | ? | 50µM* | ? | 7.9µM* | 13µM*
Fc1ccc(-n2cc(-c3ccccc3)c3c(=S)nc[nH]c32)cc1 | -27% | -14% | -16% | -5% | 5µM* | ?
CCCCS/C(=C(/C#N)C(N)=O)c1cc2c([nH]1)CCCC2 | -21% | · | 10µM* | · | -19% | -23%
OC1(c2ccc(OC(F)F)cc2)CSC(=Nc2cccnc2)N1Cc1ccco1 (stereo unspecified) | 8.9µM* | -11% | 0% | i | ? | ?
SMILES | FMDV inh | VACV Venus inh | Sm TGR block | VACV mCherry inh | LASV entry inh | MARV entry inh
COc1cccc(/C=N/n2c(SC)nnc2-c2ccccc2)c1OC | ? | -22% | 0% | -12%[1.46 µM] | 11µM* | ?
COc1cccc([C@H]2Oc3ccc(OC)cc3/C(=N\OCC[C@@H]3C=C[C@H](OC(C)=O)[C@@H](COC(C)=O)O3)[C@@H]2O)c1 | · | · | · | · | · | -24%[14.2 µM]
Cc1cc2c(c(-c3ccc(Cl)cc3)c1)OC(CNC(=O)Cc1c(C)noc1C)C2 (stereo unspecified) | -13% | -10% | · | -15% | · | ·
Cc1cccc(N2CCN(C(=O)CN3C(=O)CSc4c3c(C)nn4-c3ccccc3)CC2)c1C | -16% | -13% | 3% | -4% | 11%[46.1 µM] | ·
COc1ccc(N2CCN(C(=O)c3cn(C4CCCC4)c(=O)c4c3c3ccccc3n4C)CC2)cc1 | 16% | -21% | -20% | -17% | ? | 8.9µM*
Cc1ccccc1C(=O)n1nc(-c2ccco2)nc1NCc1cccs1 | 0% | -11% | -33% | -12% | -3%[46.1 µM] | 12%[46.1 µM]
CCC(=O)N1CCc2cc(Br)cc(S(=O)(=O)NCc3ccco3)c21 | 60% | -11% | 35µM* | -21% | 0% | ?
CCc1c(C)sc2c1CCN(C(=O)Nc1cc(C)ccc1OC)C2c1ccc(F)cc1 (stereo unspecified) | ? | 0% | 8% | -14% | 1%[46.1 µM] | ·
CC(/C=C1\SC(=Nc2cccnc2)NC1=O)=C\c1ccccc1 | -8% | 2% | -3% | -18% | ? | ?
CNC(=O)NC(=O)CN1C=NC2SC(c3ccccc3)C=C2C1=O (stereo unspecified) | · | · | · | · | · | -2%[46.1 µM]
CCOC(=O)C(/C(C)=N/NC(=O)C1CC1c1ccccc1)C(C)C (stereo unspecified) | ? | -16% | -9% | -1% | 2.1µM* | 25%
CO/N=C(\C(=O)N[C@@H]1C(=O)N2C(C(=O)O)=C(CSc3nc(=O)c(O)nn3C)CS[C@H]12)c1csc(N)n1 | -18% | ? | · | -14% | · | ·
Cc1ccc(NC(=O)CN2C(=O)COc3ccc(S(=O)(=O)N4CCCCCC4)cc32)cc1Cl | -19% | -15% | -4% | -26% | ? | ·
Cc1nc2c(c(C)nn2C(C)(C)C)c(C)c1CCC(=O)Nc1ccc(F)cc1 | -1% | -3% | 3% | -5% | -8%[46.1 µM] | ?
CCOc1ccccc1-c1noc(CSc2nnc(-c3ccccc3)n2-c2ccc(OC)cc2)n1 | ? | -17% | 0% | -16% | -2%[46.1 µM] | ?
CC(=O)NCc1ccc(C(=O)CCl)cc1 | 32µM* | -12% | 11µM* | i | -8%[46.1 µM] | 18%[46.1 µM]
Cc1ccc(OC(C)C(=O)Nc2ccc(C)c(S(=O)(=O)Nc3ccc(C)cc3C)c2)cc1 (stereo unspecified) | -7% | ? | -2% | ? | 16µM* | ?
COc1ccc(Nc2nc(NCC3CCCO3)c3ccccc3n2)c(OC)c1 (stereo unspecified) | ? | -24% | · | ? | -26% | ?
Cc1cc2c(cc1S(=O)(=O)CCC(=O)N1CCCCC1C)OCC(=O)N2 (stereo unspecified) | -17% | 4% | -5% | 7% | -29%[46.1 µM] | ·
O=c1c(Cl)c(Nc2cccc(Cl)c2)cnn1-c1nc2ccccc2s1 | 37% | -16% | ? | -20% | ? | ?
CCOC(=O)C1=C(NC(=S)NC(=O)c2ccccc2)c2ccccc2CC12CCCC2 | ? | 2% | 0% | ? | 2.6µM* | 3.7µM*
